Results on 31 molecules are retold here after PubChem BioAssay AID602127 (Broad Institute, 2011).

Each structure is given as a SMILES string. Entries with a potency or affinity are not part of this list. Values without a mark were called inactive. Activity calls are given as the source filed them.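 How the source made its calls: active means every repeat test judged active, meaning a falling signal with potency within twice the top valid dose; inconclusive means repeat tests disagree on the call; inactive means every repeat test inactive, including signal moving upward.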

The target of this assay is Cyclin-dependent kinase 2 (Homo sapiens) (UniProt P24941). The assay is described as follows: inhibition of human CDK2/cyclin A – biochemical, cherry-picked samples, selectivity assay for Dyrk1A inhibitor project, dose response (AID 602127). Particulars: ADP-Glo luminescence, 60 min; series mostly up to 10 µM; activity change, negative = inhibition: at the top concentration.
Regarding `COCCNC(=O)c1ccc2c(c1)nc(C)n2-c1cccc(F)c1`, the “activity change, negative = inhibition” value is 1.17%. `Cc1nc(CNc2ncnc3ccc(-c4ccc5c(c4)OCO5)cc23)cs1`: the “activity change, negative = inhibition” value was 1.07%. Same read-out and setting: in the case of `Cc1ccc(CNc2ncnc3ccc(-c4ccoc4C)cc23)o1` it was 15.1%; in that of `COc1cccc(Nc2ncnc3ccccc23)c1`, -17.9%; in that of `FC(F)(F)c1cccc(Nc2nccc(-c3ccc4c(c3)OCO4)n2)c1`, 7.47%. On the same count and under the same terms, in the case of `Clc1ccc(CNc2ncncc2-c2ccc3c(c2)OCO3)cc1` it was -1.46%.

For the molecule `Brc1ccc(CNc2nccc(-c3ccc4c(c3)OCO4)n2)cc1Br`, the “activity change, negative = inhibition” value is 2.82%.

`O=C(Nc1nc(-c2ccc3c(c2)OCCO3)cs1)c1ccco1`: the “activity change, negative = inhibition” value was 1.2%. For the molecule `COc1ccc(-c2[nH]ncc2-c2ccc3c(c2)OCCO3)c(O)c1`, the “activity change, negative = inhibition” value is 5.43%. On the same count and under the same terms, in the case of `CC(=O)Nc1ccc(Nc2cc(C)nc3c(-c4ccccc4)cnn23)cc1` it was -11.3%; in that of `c1cncc(CNc2ccnc(-c3ccc4cn[nH]c4c3)n2)c1`, 2.85%. Still for that read-out and setting: in the case of `N#Cc1c(C(F)(F)F)cc(-c2cccc(Cl)c2)[nH]c1=O` it was 1.81%; in that of `Clc1ccc(CNc2nccc(-c3ccc4[nH]ncc4c3)n2)cc1Cl`, -6.13%. The same measure, in the same setting: in the case of `COc1ccc(-c2cc(NCCc3ccncc3)n3ncnc3n2)cc1` it was -20.4%; in that of `c1csc(CCNc2ncnc3ccc(-c4ccc5c(c4)OCO5)cc23)c1`, -13.2%; in that of `O=c1cc(-c2ccccc2Cl)oc2c(NS(=O)(=O)c3ccccc3C(F)(F)F)ccc(O)c12`, -8.7%.

With `c1nc(NCC2CCCO2)c2cc(-c3ccc4c(c3)OCO4)ccc2n1` (stereo unspecified), the “activity change, negative = inhibition” value is 9.32%. `Cc1nc(NC(=O)c2ccccc2)sc1-c1csc(NCc2ccco2)n1`: the “activity change, negative = inhibition” value is -9.08%. Same read-out and setting: in the case of `CCN(Cc1cccs1)c1ncnc2ccc(-c3ccc4c(c3)OCO4)cc12` it was -3.99%; in that of `c1cc(-c2ccc3c(c2)OCO3)nc(Nc2ccc3c(c2)OCO3)n1`, -2.14%.

In the case of `CSCC(=O)Nc1nc(-c2ccc3c(c2)OCCO3)cs1`, the “activity change, negative = inhibition” value is -13.3%. In the case of `COc1cccc(NC(=O)Nc2ccc3c(c2)N(C)C(=O)CS3)c1`, the “activity change, negative = inhibition” value is -5.88%. Take `CCOC(=O)c1ccc(-c2ccc3ncnc(NCc4ccc(C)o4)c3c2)o1`: the molecule was classed as inactive. Take `CCN1CCN(Cc2ccc(NC(=O)c3ccc(C)c(/C=C/c4cnc(Nc5cc(N6CCNCC6)nc(C)n5)cn4)c3)cc2C(F)(F)F)CC1`: the “activity change, negative = inhibition” value is -2.61%. Regarding `CCOC(=O)c1ccc(-c2ccc3ncnc(N(C)Cc4sccc4C)c3c2)o1`, the “activity change, negative = inhibition” value was -1.21%. Consider `COc1ccc(-c2nccc(NCc3ccc(C)cc3)n2)cc1`, for which the “activity change, negative = inhibition” value was -10.5%.

Consider `CC(Nc1nc(-c2cccnc2)nc2ccccc12)c1ccc(F)cc1` (stereo unspecified), for which the “activity change, negative = inhibition” value is -15.5%. For `c1cncc(CNc2cc(-c3ccc4c(c3)OCO4)ncn2)c1`, the “activity change, negative = inhibition” value is -0.949%. On the same count and under the same terms, in the case of `Clc1ccc(CNc2ccnc(-c3ccc4[nH]ncc4c3)n2)cc1Cl` it was -5.16%. `COc1cccc(-c2sc3ccccc3c2-c2ccc(OCCN3CCCC3)cc2)c1`: the “activity change, negative = inhibition” value is 1.27%. Consider `NC(=O)c1c(NC(=O)c2ccc(N3C(=O)CCC3=O)cc2)sc2c1CCCC2`, for which the “activity change, negative = inhibition” value is -15.9%.
